PubChem BioAssay
The source made the active and inactive calls.

Legend:
[1] = small molecules captured by biotinylated probe aFSTL3 – biochemical, small-molecule microarray, fluorescence 635/667, stem cell growth factor project, primary screen (AID 1064); conditions: higher = more signal;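 note: measures binding of the biotinylated anti-FSTL3 antibody to printed compounds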
[2] = binders from COS7 lysate, DM2A8 probe, primary screen, torsin A project, cell lysate, small-molecule microarray, fluorescence 635/667 (AID 1065); conditions: higher = more signal, COS7 lysate expressing mutant human TOR1A
[3] = small molecules captured by biotinylated probe aFGF2 – biochemical, small-molecule microarray, fluorescence 635/667, stem cell growth factor project, primary screen (AID 1067); conditions: higher = more signal;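 note: measures binding of biotinylated aFGF2 protein to printed compounds on slides; z-score merges feature fluorescence and signal-to-noise across triplicate slides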
[4] = small molecules captured by biotinylated probe aFGF10 – biochemical, small-molecule microarray, fluorescence 635/667, stem cell growth factor project, primary screen (AID 1071); conditions: higher = more signal;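 note: score merges 667 nm spot intensity and signal to noise from triplicate slides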
[5] = target: Neurogenic locus notch homolog protein 2 (Homo sapiens) (UniProt Q04721); assay: small molecules binding Notch2 protein – biochemical, small-molecule microarray, 635 nm fluorescence, stem cell growth factors, primary screen (AID 1073); conditions: higher = more signal
[6] = target: Pro-neuregulin-1, membrane-bound isoform (Homo sapiens) (UniProt Q02297); assay: small molecules binding neuregulin-1 protein – biochemical, small-molecule microarray, fluorescence 635/667, psychiatric disease protein project, primary screen (AID 1075); conditions: NRG1 binding, 635 nm fluorescence, higher = more signal;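 note: score combines 667 nm spot fluorescence with signal to noise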
[7] = tested on: Neuregulin-1 EGF-like domain; assay: small molecules binding NRG1 EGF domain – biochemical, small-molecule microarray, 635 nm fluorescence, primary screen (AID 1081); conditions: higher = more signal;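 note: binding of the protein to compounds printed on small-molecule microarray slides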
[8] = FRG1 expression reporter modulators in myotubes – cell-based, C2C12 myotubes, firefly/Renilla luciferase, luminescence, FRG1 inhibition for FSHD, primary screen (AID 1084); conditions: FRG1 promoter luciferase, higher = more signal, called active from +8 up or from −8 down
[9] = small molecules captured by biotinylated probe aFST – biochemical, small-molecule microarray, fluorescence 635/667, stem cell growth factor project, primary screen (AID 1086); conditions: higher = more signal;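 note: score merges 667 nm fluorescence with signal-to-noise of each printed compound spot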
[10] = binders of probe aHhip on microarray, primary screen, stem cell growth factor project, biochemical, small-molecule microarray, fluorescence 635/667 (AID 1087); conditions: higher = more signal;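 note: score merges spot fluorescence at 667nm with spot signal to noise ratio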
[11] = tested on: PRMT1 (protein arginine N-methyltransferase 1); assay: small molecules binding arginine methyltransferase PRMT1 – biochemical, small-molecule microarray, 635 nm fluorescence, primary screen (AID 1088); conditions: higher = more signal;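 note: binding of Prmt1 protein to compounds spotted on small-molecule microarray slides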
[12] = growth effects on S. cerevisiae YJM789 – YJM789 clinical isolate, OD600, 24 h, basal, primary screen (AID 1089); conditions: higher = more signal, called active from +8 up or from −8 down;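 note: growth of clinical yeast isolate S. cerevisiae YJM 789 seeded 1000 cells per well; test concentration not given here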
[13] = S. pombe growth modifiers, basal conditions – strain 972, OD600, 24 h, no modulator, primary screen (AID 1090);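 note: basal condition with compound alone and no growth modifier present; test concentration not given here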; conditions: S. pombe 972 growth, higher = more signal, called active from +8 up or from −8 down
[14] = budding yeast growth modifiers under rapamycin – strain BY4716, OD600, 96 h, primary screen (AID 1091); note: test concentration not given here; conditions: S. cerevisiae BY4716 + rapamycin, higher = more signal, called active from +8 up or from −8 down
[15] = target: Torsin-1A-interacting protein 2 (Homo sapiens) (UniProt Q8NFQ8); assay: small molecules binding lysate-expressed LULL1 – cell lysate, human LULL1 lysate, 635/667 nm fluorescence, primary screen (AID 1092); conditions: small-molecule microarray, hLULL1 lysate binding, 635 nm fluorescence; higher = more signal;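 note: probe is lysate of COS7 cells overexpressing human LULL1; score merges per-feature 667 nm fluorescence with signal-to-noise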
[16] = optical density change of DRC41 E. coli – strain DRC41, OD650, 24 h, E. coli filamentation project, primary screen (AID 1093);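 note: MC1000 strain lacking acrAB efflux and sulA so SOS filamentation is blocked; test concentration not given here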; conditions: E. coli DRC41 growth, higher = more signal, called active from +8 up or from −8 down
[17] = probe aLefty2 binding to arrayed compounds – biochemical, biotinylated probe, 635/667 nm fluorescence, primary screen (AID 1094); conditions: small-molecule microarray, higher = more signal;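 note: score merges spot fluorescence near 667 nm with spot signal-to-noise ratio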
[18] = tested on: Noggin (protein binding on small-molecule microarray); assay: small molecules binding Noggin protein – biochemical, 635/667 nm fluorescence, primary screen (AID 1095); conditions: 635 nm fluorescence, higher = more signal;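 note: score merges 667 nm feature fluorescence with signal to noise over triplicate slides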
[19] = target: Neurogenic locus notch homolog protein 3 (Homo sapiens) (UniProt Q9UM47); assay: small molecules binding NOTCH3 protein – biochemical, 635/667 nm fluorescence, primary screen (AID 1096); conditions: small-molecule microarray, 635 nm fluorescence, higher = more signal
[20] = probe aEGFR binding to arrayed compounds – biochemical, biotinylated probe, 635/667 nm fluorescence, primary screen (AID 1097); conditions: small-molecule microarray, higher = more signal;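 note: probe is a biotinylated anti-EGFR antibody binding compounds printed on slides; score combines fluorescence near 667 nm and signal to noise of each spot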

Chain of Torsin-1A-interacting protein 2 (Homo sapiens) (Q8NFQ8 whole entry, looked up): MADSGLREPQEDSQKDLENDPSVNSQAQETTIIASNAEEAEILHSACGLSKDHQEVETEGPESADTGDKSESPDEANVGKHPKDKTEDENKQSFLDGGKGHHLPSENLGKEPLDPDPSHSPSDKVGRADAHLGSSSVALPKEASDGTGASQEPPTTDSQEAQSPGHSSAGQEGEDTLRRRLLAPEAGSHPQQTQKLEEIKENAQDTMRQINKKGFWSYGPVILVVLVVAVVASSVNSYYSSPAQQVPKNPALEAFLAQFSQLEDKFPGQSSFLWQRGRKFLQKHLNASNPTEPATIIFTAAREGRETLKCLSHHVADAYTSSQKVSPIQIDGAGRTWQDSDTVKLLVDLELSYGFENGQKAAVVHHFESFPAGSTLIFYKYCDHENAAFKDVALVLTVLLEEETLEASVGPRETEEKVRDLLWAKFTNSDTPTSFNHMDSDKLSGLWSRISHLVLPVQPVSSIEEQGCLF
Chain of Neurogenic locus notch homolog protein 2 (Homo sapiens) (Q04721 whole entry, looked up, canonical isoform): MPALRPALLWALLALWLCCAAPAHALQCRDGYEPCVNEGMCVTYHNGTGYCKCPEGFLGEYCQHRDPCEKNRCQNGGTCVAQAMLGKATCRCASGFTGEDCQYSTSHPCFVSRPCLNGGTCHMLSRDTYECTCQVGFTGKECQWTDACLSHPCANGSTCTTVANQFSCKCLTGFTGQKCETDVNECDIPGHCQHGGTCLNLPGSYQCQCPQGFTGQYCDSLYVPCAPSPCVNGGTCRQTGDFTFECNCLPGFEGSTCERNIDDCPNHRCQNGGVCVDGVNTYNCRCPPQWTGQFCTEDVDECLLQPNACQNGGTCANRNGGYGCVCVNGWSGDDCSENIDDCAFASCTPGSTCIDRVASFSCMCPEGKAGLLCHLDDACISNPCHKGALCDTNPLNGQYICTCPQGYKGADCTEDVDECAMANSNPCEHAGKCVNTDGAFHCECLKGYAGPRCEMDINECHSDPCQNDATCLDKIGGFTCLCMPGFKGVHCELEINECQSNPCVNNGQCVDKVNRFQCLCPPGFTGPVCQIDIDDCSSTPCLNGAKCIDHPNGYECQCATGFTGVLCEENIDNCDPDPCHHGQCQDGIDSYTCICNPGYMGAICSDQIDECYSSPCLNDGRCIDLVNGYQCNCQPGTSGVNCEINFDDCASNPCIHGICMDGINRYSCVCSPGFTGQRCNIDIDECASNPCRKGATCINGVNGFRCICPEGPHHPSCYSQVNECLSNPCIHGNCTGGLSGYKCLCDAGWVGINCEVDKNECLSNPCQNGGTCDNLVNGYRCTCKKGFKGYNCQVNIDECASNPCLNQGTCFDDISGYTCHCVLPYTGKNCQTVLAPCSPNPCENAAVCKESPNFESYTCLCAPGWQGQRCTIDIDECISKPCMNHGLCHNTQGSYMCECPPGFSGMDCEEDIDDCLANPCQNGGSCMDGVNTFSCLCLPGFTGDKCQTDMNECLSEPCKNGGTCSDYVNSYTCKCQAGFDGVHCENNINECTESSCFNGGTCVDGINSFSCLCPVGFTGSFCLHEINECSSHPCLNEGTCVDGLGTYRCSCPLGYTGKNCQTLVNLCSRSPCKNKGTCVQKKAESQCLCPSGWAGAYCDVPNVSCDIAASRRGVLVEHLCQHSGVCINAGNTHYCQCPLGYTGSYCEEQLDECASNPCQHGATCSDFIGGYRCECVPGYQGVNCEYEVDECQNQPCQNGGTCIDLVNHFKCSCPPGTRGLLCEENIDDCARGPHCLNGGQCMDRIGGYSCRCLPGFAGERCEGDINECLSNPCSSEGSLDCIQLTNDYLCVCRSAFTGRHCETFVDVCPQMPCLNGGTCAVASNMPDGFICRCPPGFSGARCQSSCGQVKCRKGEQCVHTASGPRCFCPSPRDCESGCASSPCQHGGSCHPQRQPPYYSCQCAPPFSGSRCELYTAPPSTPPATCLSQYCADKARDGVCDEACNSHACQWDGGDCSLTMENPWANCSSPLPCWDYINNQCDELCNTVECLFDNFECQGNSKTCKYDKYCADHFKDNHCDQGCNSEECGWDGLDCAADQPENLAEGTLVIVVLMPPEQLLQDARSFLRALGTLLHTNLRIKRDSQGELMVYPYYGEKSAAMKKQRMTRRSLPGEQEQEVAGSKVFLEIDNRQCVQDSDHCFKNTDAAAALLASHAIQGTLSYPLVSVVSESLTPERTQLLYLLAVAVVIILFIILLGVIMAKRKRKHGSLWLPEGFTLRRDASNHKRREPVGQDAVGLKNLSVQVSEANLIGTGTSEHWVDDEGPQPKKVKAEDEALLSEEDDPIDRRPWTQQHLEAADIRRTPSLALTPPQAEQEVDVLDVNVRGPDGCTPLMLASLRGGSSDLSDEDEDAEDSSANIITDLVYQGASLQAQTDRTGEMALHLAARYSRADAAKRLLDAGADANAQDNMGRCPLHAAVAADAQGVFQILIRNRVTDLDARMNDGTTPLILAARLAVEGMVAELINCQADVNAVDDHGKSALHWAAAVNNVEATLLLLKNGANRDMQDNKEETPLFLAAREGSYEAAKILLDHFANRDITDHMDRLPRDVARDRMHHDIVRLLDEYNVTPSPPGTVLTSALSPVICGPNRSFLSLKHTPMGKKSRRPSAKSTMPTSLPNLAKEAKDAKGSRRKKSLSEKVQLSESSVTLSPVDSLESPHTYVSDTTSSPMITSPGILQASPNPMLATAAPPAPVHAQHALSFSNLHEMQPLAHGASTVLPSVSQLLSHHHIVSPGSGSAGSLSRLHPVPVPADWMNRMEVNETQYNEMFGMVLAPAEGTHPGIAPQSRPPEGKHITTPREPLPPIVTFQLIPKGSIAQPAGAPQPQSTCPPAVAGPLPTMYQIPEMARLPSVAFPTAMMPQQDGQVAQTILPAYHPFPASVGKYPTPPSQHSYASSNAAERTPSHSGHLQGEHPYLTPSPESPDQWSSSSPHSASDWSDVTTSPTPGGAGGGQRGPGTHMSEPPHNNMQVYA
Chain of Pro-neuregulin-1, membrane-bound isoform (Homo sapiens) (Q02297 whole entry, looked up, the tested form may be a part, canonical isoform): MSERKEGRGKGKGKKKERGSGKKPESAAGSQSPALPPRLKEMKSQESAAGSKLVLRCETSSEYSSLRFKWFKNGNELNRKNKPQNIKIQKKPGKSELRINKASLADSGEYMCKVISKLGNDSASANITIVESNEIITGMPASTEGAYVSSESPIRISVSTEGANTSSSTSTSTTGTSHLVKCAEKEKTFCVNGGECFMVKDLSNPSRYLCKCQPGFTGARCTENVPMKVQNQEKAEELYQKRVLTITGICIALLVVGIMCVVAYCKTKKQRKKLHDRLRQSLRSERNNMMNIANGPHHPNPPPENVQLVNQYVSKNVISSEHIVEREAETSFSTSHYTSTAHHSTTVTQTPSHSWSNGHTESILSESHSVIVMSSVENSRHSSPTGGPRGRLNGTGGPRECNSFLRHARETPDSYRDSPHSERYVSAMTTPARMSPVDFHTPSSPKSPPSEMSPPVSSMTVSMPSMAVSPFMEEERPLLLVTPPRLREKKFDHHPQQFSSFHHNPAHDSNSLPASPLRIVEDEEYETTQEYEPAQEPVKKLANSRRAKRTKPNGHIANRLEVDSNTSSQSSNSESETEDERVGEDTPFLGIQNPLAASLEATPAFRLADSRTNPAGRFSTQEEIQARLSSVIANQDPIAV

Compound	composite z-score [1]	composite z-score [2]	composite z-score [3]	composite z-score [4]	composite z-score [5]	composite z-score [6]	composite z-score [7]	z-score [8]	composite z-score [9]	composite z-score [10]	composite z-score [11]	z-score [12]	z-score [13]	z-score [14]	composite z-score [15]	z-score [16]	composite z-score [17]	composite z-score [18]	composite z-score [19]	composite z-score [20]
O=C(NCC(F)(F)F)[C@@H]1c2ccccc2C(=O)N(Cc2ccccc2)[C@H]1c1ccc(CO)cc1	1.16	0.299	-0.0637	-0.358	-0.514	0.0291	0.432	-1.3 (inactive)	-0.419	-0.0078	1.04	-0.526 (inactive)	0.0532 (inactive)	0.13 (inactive)	2.35	0.544 (inactive)	-0.0192	-1.34	-0.612	-0.194
C[C@]1(C(=O)NCC(F)(F)F)c2ccccc2C(=O)N(Cc2cc(F)cc(C(F)(F)F)c2)[C@H]1c1ccc(CO)cc1	-0.599	0.553	0.274	0.0438	-0.94	1.74	0.623	-0.763 (inactive)	-0.409	2.14	1.38	0.49 (inactive)	-0.936 (inactive)	-0.563 (inactive)	2.67	-0.951 (inactive)	0.341	-0.16	-0.255	0.52
CN1C(=O)C2C(C1=O)C1C=C(c3ccc(CO)cc3)C2C(C2CC2)N1Cc1sc2ccccc2c1Cl (stereo not given)	0.0497	1.17	0.0311	1.02	1.68	1.41	0.866	-2.04 (inactive)	0.391	0.2	1.55	0.654 (inactive)	-3 (inactive)	1.42 (inactive)	3.33	0.204 (inactive)	0.252	0.411	1.03	0.0651
C=CCCN(CC#C[C@H]1Oc2ccccc2S(=O)(=O)N2CCC[C@@H]12)S(=O)(=O)c1ccc(C)cc1	-0.141	-0.0385	-0.0717	0.61	-0.271	0.353	0.476	-4.31 (inactive)	0.0279	0.0373	0.514	1.15 (inactive)	-1.7 (inactive)	0.965 (inactive)	0.974	-1.59 (inactive)	-0.139	0.264	0.18	-0.145
[N-]=[N+]=Nc1ccccc1[C@H]1OC(c2ccc(OCCCO)cc2)=N[C@@]1(CCS(=O)(=O)c1ccccc1)C(=O)N1CCOCC1	1.84	0.962	0.45	1.13	1.7	1.66	1.27	5.15 (inactive)	1.53	-0.372	1.55	1.17 (inactive)	0.403 (inactive)	4.39 (inactive)	3.1	1.1 (inactive)	0.766	0.245	1.09	0.561
CN1C(=O)C2C=CC(C(O)C=Cc3ccc([N+](=O)[O-])cc3)N(N3CCCCC3)C2C1=O (stereo not given)	1.79	1.62	0.556	1.11	1.69	1.69	0.932	4.21 (inactive)	2.23	0.217	1.09	-0.704 (inactive)	-7.07 (inactive)	-0.476 (inactive)	2.79	-1.33 (inactive)	0.859	0.38	1.06	0.789
CCOC1=C2C(c3ccc(C)cc3)N(S(=O)(=O)c3ccc(C)cc3)CC2n2c(=O)n(-c3ccccc3)c(=O)n2C1 (stereo not given)	-0.19	0.475	0.0876	0.94	1.55	1.13	0.0031	-3.93 (inactive)	0.701	-0.26	1.41	-0.281 (inactive)	0.401 (inactive)	1.73 (inactive)	2.89	-0.278 (inactive)	0.152	0.351	1.08	0.0201
[N-]=[N+]=NCc1ccccc1[C@H]1OC(c2ccc(OCCCO)cc2)=N[C@@]1(Cc1ccccc1)C(=O)O	0.227	0.325	-0.0586	0.345	0.653	1.1	0.97	1.82 (inactive)	0.554	-0.0994	1.55	-0.36 (inactive)	-2.06 (inactive)	-0.759 (inactive)	2.81	-0.395 (inactive)	0.0869	0.462	0.502	0.346
CCOC(=O)C1=CC[C@@H](c2cccc(Cl)c2)N(S(=O)(=O)c2ccc(C)cc2)[C@H]1c1ccc(C#N)cc1	0.128	0.0669	0.104	0.862	1.65	1.61	1.15	-0.534 (inactive)	0.751	0.0274	1.56	0.914 (inactive)	1.99 (inactive)	2.58 (inactive)	3.18	-1.2 (inactive)	-0.0018	0.156	1.05	0.191
C/C=C/[C@H](CCn1cc([C@H](O)c2ccccc2)nn1)[Si](C)(C)c1ccc(OC)cc1	1.18	-0.153	-0.234	-0.071	-1.51	0.0287	-0.0288	-0.488 (inactive)	-1.04	-0.374	-0.144	-0.298 (inactive)	-1.05 (inactive)	-0.229 (inactive)	0.0061	0.0004 (inactive)	-0.139	-0.953	-0.999	-0.375
CN(C)CCCN1C(=O)[C@@]2(c3ccc([N+](=O)[O-])cc3)CC(=O)N(C3CCCCC3)[C@@H]2c2ccc(CO)cc21	-0.363	-0.0124	-0.107	0.251	0.166	-0.483	-1.19	1.19 (inactive)	0.161	-0.353	-0.282	-1.34 (inactive)	-1.09 (inactive)	-2.61 (inactive)	-0.933	-1.22 (inactive)	-0.142	-0.233	-0.0488	-0.103
CCOC(=O)C[C@H]1[C@H](OC(=O)c2cc3ccccc3oc2=O)[C@@H](NC(=O)c2ccc3ccccc3c2)c2cc(OCCCO)ccc2N1C(=O)c1ccccc1	-0.444	-0.183	0.0087	0.973	0.525	-0.0064	1.13	0.0705 (inactive)	0.623	-0.0994	1.13	-0.087 (inactive)	-1.05 (inactive)	0.41 (inactive)	1.6	1.06 (inactive)	-0.139	0.798	0.983	-0.0829
C=CCOC(=O)[C@H]1[C@@H]2C(=O)O[C@@H](c3ccccc3)[C@@H](c3ccccc3)N2[C@@H](c2ccc(OCCOC(=O)[C@H]3C[C@H]4C(=O)N[C@@H](CCCC[N+](C)(C)C)C(=O)N4[C@H]3c3ccc(O)cc3)cc2)[C@]12C(=O)Nc1ccccc12	0.104	0.154	-0.1	0.276	0.193	0.06	1.09	0.131 (inactive)	0.357	-0.608	-0.146	-0.193 (inactive)	-2.55 (inactive)	-1.05 (inactive)	1.68	-0.405 (inactive)	0.126	1.08	0.321	-0.194
NC(=O)NCC#Cc1ccc2c(c1)[C@]1(C(=O)N2)[C@H](c2ccccc2OCCO)N2[C@H](c3ccccc3)[C@H](c3ccccc3)OC(=O)[C@H]2[C@@H]1C(=O)N1CCCCCCC1	3.75	1.38	0.866	0.803	1.38	1.31	1.08	-1.7 (inactive)	3.41	3.04	1.55	0.456 (inactive)	-1.36 (inactive)	1.49 (inactive)	4.09	1.26 (inactive)	1.79	1.8	1.11	1.21
CN1C(=O)C2C=CC(C(O)c3ccc(Br)cc3)N(Nc3ccccc3)C2C1=O (stereo not given)	0.607	1.46	-0.0747	-0.287	-0.468	0.648	0.728	0.665 (inactive)	-0.118	-0.0346	-0.897	0.947 (inactive)	-0.0449 (inactive)	0.878 (inactive)	1.27	-0.54 (inactive)	0.296	-1.48	-1.17	-0.0594
CC(C)NC(=O)[C@@]1(c2ccc([N+](=O)[O-])cc2)CC(=O)N(C(C)C)[C@@H]1c1ccc(CO)cc1	1.12	-0.0946	-0.134	-0.218	-0.999	-0.524	0.697	-0.31 (inactive)	-1.08	-0.256	0.859	-2.06 (inactive)	-0.476 (inactive)	-0.692 (inactive)	2.61	1.26 (inactive)	0.0945	-1.14	-0.323	-0.253
COCCOC(=O)N1C(=O)[C@@]2(c3cc(C#Cc4ccc(OC)cc4)ccc31)[C@H](c1ccc(OCCO)cc1)N1[C@H](c3ccccc3)[C@H](c3ccccc3)OC(=O)[C@H]1[C@@H]2C(=O)N1CCc2cc(OC)c(OC)cc2C1	-0.327	0.514	0.0051	0.214	0.871	0.424	0.981	-0.948 (inactive)	0.225	0.232	1.56	2.81 (inactive)	1.39 (inactive)	7.07 (inactive)	0.434	1.56 (inactive)	-0.202	1.28	1.12	-0.02
C=CCN1C(=O)[C@@]2(O[C@@H](CCO)[C@H]([Si](C)(C)c3ccc(OC)cc3)[C@H]2C)c2cc(N3C(=O)COc4ccccc43)ccc21	-0.351	0.28	-0.0293	1.02	0.227	1.02	0.746	-1.54 (inactive)	0.975	-0.358	1.45	1.64 (inactive)	0.842 (inactive)	35.4 (active)	1.81	0.375 (inactive)	-0.275	0.17	0.4	-0.178
COCCOC(=O)N1C(=O)[C@@]2(c3ccccc31)[C@H](c1ccc(O)cc1)N1[C@H](c3ccccc3)[C@H](c3ccccc3)OC(=O)[C@H]1[C@@H]2C(N)=O	0.113	0.192	-0.106	-0.304	-0.818	0.178	0.651	-1.16 (inactive)	-0.722	-0.226	-0.0183	0.396 (inactive)	-0.153 (inactive)	0.549 (inactive)	2.35	-0.29 (inactive)	-0.126	-0.678	-0.474	-0.16
